Targets with a hit are over-represented here; the source holds about 8,800 in all. About 0.5% of all pairs of compound and target were hits. A number with no mark means an inactive call.
Compound: c1ccc([C@@H]2C[C@H]2NC2CCNCC2)cc1
Test: log2 fold change, soluble protein after heating vs DMSO (PISA); higher = thermal stabilisation; K562 lysate, 10 uM; active = over 0.2 and 3.5 SD of the protein, either way, in both replicates (recomputed)
Method in brief: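 K562 pellets were dounce-homogenised in PBS pH 7.4 with 1 mM MgCl2, and the crude extract at 1 mg/mL protein was treated with 10 μM compound for 30 min. Aliquots were heated for 3 min across 48°C-58°C, pooled, and brought to 0.5% NP-40 at 4°C; soluble protein was the supernatant after 21,000xg for 90 min. Soluble protein was quantified by TMTpro 16plex LC-MS/MS with channel sums equalised, and reported as log2 fold change in thermal stability against DMSO controls, with values from duplicates.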

Sequence of UniProt O75534 (O75534 whole entry, looked up): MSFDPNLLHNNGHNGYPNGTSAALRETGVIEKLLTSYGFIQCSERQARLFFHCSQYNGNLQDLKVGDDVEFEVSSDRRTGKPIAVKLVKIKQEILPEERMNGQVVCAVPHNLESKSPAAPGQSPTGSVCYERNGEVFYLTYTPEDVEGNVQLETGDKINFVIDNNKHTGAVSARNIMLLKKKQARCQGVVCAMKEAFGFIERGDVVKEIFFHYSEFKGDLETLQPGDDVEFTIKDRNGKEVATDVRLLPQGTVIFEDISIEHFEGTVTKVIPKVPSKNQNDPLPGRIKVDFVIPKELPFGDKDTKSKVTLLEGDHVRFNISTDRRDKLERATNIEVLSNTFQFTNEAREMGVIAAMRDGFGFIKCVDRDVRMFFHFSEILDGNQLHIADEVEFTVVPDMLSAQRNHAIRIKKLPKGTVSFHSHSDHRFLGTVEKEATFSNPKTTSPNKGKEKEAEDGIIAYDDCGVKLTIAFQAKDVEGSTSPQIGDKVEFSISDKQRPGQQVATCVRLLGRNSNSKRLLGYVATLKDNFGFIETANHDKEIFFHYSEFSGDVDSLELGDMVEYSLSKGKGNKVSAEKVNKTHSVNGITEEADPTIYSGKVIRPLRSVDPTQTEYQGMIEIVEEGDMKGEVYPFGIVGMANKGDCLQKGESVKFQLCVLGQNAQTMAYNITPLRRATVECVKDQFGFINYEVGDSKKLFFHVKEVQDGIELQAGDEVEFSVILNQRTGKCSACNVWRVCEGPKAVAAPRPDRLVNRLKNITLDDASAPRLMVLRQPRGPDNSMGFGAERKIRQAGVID
Sequence of UniProt P50570 (P50570 whole entry, looked up): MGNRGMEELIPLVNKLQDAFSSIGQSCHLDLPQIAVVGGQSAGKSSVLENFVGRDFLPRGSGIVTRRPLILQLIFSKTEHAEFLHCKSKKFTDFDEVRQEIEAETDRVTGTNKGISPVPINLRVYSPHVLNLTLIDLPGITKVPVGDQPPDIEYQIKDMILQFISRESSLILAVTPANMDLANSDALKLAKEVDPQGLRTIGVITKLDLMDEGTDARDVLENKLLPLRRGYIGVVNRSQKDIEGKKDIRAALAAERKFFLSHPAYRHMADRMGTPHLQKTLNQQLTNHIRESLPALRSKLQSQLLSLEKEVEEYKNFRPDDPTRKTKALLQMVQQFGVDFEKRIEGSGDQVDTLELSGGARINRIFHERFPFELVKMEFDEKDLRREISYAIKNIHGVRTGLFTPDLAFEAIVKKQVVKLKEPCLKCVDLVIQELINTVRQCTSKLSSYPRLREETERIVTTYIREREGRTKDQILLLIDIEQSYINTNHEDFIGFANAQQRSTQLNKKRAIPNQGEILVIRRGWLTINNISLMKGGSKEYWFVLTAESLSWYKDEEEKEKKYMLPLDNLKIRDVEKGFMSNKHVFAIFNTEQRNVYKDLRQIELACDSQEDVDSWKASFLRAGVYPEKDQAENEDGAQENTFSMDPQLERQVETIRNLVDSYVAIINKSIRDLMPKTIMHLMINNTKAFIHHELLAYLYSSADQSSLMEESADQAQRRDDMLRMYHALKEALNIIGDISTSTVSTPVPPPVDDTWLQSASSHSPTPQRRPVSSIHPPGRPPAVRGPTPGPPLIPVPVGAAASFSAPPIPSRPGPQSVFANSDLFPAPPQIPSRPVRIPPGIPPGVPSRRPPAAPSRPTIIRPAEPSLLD
Sequence of UniProt P51530 (P51530 whole entry, looked up): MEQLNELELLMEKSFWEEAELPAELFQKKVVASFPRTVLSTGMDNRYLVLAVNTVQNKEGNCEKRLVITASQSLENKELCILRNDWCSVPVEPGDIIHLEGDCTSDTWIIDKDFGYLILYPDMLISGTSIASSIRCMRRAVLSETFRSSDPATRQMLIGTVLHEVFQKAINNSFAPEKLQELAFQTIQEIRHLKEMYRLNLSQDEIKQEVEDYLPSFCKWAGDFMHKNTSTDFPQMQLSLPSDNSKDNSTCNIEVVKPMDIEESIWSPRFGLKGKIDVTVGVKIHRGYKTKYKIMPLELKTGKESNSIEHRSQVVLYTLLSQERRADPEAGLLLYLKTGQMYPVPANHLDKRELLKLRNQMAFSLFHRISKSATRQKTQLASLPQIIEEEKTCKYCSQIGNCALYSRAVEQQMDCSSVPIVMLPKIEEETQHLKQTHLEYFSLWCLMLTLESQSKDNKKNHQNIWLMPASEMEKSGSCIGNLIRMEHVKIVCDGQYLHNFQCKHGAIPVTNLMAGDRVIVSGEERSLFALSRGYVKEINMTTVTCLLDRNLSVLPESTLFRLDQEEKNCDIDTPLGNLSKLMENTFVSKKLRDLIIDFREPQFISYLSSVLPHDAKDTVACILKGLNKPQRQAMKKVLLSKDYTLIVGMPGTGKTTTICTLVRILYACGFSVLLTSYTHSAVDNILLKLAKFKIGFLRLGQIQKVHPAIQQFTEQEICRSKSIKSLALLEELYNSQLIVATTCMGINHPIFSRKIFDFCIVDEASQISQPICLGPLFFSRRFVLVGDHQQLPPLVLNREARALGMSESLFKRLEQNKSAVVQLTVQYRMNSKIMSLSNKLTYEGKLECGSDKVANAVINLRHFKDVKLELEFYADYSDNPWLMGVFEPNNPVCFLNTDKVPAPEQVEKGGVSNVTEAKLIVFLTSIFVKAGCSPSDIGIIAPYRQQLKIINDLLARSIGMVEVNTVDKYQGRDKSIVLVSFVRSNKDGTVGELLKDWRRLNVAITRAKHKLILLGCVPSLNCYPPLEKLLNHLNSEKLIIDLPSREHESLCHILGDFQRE

| Target | log2 fold change |
| --- | --- |
| CHMP4A (UniProt H0YIN6) | -0.12 |
| DNM2 isoform 4 (UniProt P50570) | -0.043 |
| CSDE1 isoform 3 (UniProt O75534) | 0.043 |
| DNA2 (UniProt P51530) | 0.026 |

Source: the supplement of paper PMC10849652
